SMILES strings stand for the structures. About 83,000 compounds went through this panel and 20% of them were active in at least one assay; those are over-represented in the sample as a whole.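 Cells were grown in 96-well plates and exposed to the test compound at a single concentration for 48 hours; results are reported as percent growth, with values below 10 considered active.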 Values without a mark were called inactive. Activity calls are given as the source filed them.

Holding throughout (test): NCI-60 one-dose screen, 48 h (100 = growth as untreated, 0 = no growth, -100 = all killed)
What all share (details): 10 µM unless noted

Assay [1] has as its system SR leukemia.
Assay [2] relates to RPMI-8226 leukemia.
The test system of assay [3] is OVCAR-8 ovarian.
Assay [4] concerns OVCAR-5 ovarian.
The test system of assay [5] is OVCAR-4 ovarian.
In assay [6] the test system is IGROV1 ovarian.
The subject of assay [7] is OVCAR-3 ovarian.
The test system of assay [8] is HS 578T breast.
Assay [9] concerns NCI/ADR-RES ovarian.
Assay [10] has as its system SK-OV-3 ovarian.

With `O=C(Nc1cccc(-c2ccc(Cl)c(C(F)(F)F)c2)c1)C1CCN(Cc2cccc3cccnc23)CC1`, the growth in [1] is -25.7% (active); in assay [2], -27.3% (active); in [3] it was -38.3% (active); in assay [4] it was 70.2%; in assay [5] it was 17.4%; in assay [6], -56.2% (active). Moreover, the growth in assay [7] is -66.4% (active); in [8], 5.48% (active); in assay [9] it was 0.0048% (active).

For `O=C(Nc1nc2cc(C(=O)N3CCN(C(c4ccccc4)c4ccccc4)CC3)ccc2o1)c1ccc(NC2CCCCC2)c([N+](=O)[O-])c1`, the growth in [1] was 49.1%; in assay [2], 40.1%; in assay [3], 37.8%; in assay [5], 38.8%; in assay [10], 73.8%; in [6], 51.1%. Also, the growth in assay [7] was 52.8%; in assay [8], 76%; in assay [9] it was 35.3%.

For `COc1c(C(=O)Nc2ccc(C)c(Br)c2)ccc2ccccc12`, the growth in assay [1] is 54.3%; in assay [2], 95.7%; in [3], 99.3%; in [4], 92.2%; in assay [5] it was 82.9%; in assay [6], 94.3%. Besides, the growth in assay [7] was 107%; in [8], 85.5%; in assay [9], 84.6%.

Turning to `C=C1C(=O)O[C@H]2[C@H]1CC/C(COC(=O)NCc1ccc(Cn3c(=O)sn(CCCCC)c3=O)cc1)=C\CC[C@@]1(C)O[C@@H]21`, the growth in assay [1] was 3.58% (active); in assay [2], -22.8% (active); in assay [3] it was 58%; in assay [5], 29.5%; in assay [10] it was 93.6%; in assay [6], 24.1%. Moreover, the growth in [7] is -56.1% (active); in assay [8] it was 71%; in assay [9], 99.8%.

Consider `c1csc(-c2ccc(CNc3c4ccccc4nc4ccccc34)cc2)c1`, for which the growth was -43.7% (active) in assay [1]; -44.4% (active) in assay [2]; 55.6% in assay [3]; 67.1% in assay [4]; 15.3% in assay [5]; 10% in assay [6]. For the same compound, the figures for the growth in assay [7], in assay [8] and in assay [9] were 9.5% (active), 60.6% and 11.2%, respectively.

On to `CC(=O)O[C@@H]1C[C@]2(C(C)C)O[C@@]1(C)[C@@H]1CCC(C)=C1[C@@H]2OC(=O)/C=C/c1ccccc1`, for which the growth is 73.6% in [1]; 76.6% in assay [2]; 67.5% in assay [3]; 79.1% in [5]; 89.3% in [10]; 94.9% in assay [6]. Moreover, the results for the growth in assay [7], in assay [8] and in [9] were 89.7%, 20% and 71.9%, respectively.

`C=CCn1c(C)nc2ccc(Nc3nc(Nc4ccc5nc(C)n(CC=C)c5c4)c4ccccc4n3)cc21`: the growth is -57.2% (active) in assay [1]; -43.3% (active) in assay [2]; -48.6% (active) in [3]; 25.1% in assay [4]; -93.3% (active) in assay [5]; -47.5% (active) in assay [6]. The values for the growth in assay [7] and in assay [9] were -95.4% (active) and 53.5%, respectively.

As to `CCOCCNC1=C(Cl)C(=O)c2ccccc2C1=O`, the growth in assay [1] is 89.3%; in assay [2], 90.4%; in [3] it was 106%; in [5], 107%; in assay [10], 108%; in assay [6] it was 112%. Further, the growth is 101% in assay [7], 91.9% in assay [8] and 103% in [9].

Turning to `NC(=O)C(=O)c1ccccc1NC=O`, the growth in assay [1] was 113%; in assay [2], 105%; in assay [3], 95.4%; in assay [5], 98.4%; in assay [10] it was 97.4%; in assay [6], 94.8%. Further, the values for the growth in [7], in assay [8] and in assay [9] were 110%, 109% and 89.6%, respectively.

Take `CCC(=C(c1ccc(OCCN2CCCCC2)cc1)c1ccc(OCCN2CCCCC2)cc1)c1ccc(Cl)cc1`: the growth in assay [1] was -49% (active); in assay [2], -59.8% (active); in assay [3], -75.4% (active); in [4], -95.4% (active); in assay [5], -90.2% (active); in [6] it was -87.9% (active). Also, the growth was -83.9% (active) in assay [7], -77.1% (active) in [8] and -84.6% (active) in assay [9].

`CC(=O)N1N=C(c2ccc(Nc3nc(Nc4ccccc4)nc(Nc4ccccc4)n3)cc2)CC1c1ccccc1` (configuration not stated): the growth is 62.3% in [1]; 59.9% in assay [2]; 82.9% in assay [3]; 96.5% in [5]; 95.5% in [10]; 54.1% in assay [6]. The figures for the growth in [7], in [8] and in [9] were 88.6%, 89.3% and 84.6%, respectively.

As to `CCOC(=O)c1c(NC(=O)c2ccc(Cl)cc2)sc2c(CN(C)C)c(O)ccc12`, the growth was -8.09% (active) in [1]; -13% (active) in assay [2]; 47.7% in assay [3]; 73.5% in assay [5]; 81.6% in [10]; 66.1% in [6]. Moreover, the growth in assay [7] is 105%; in [8], 79.2%; in assay [9], 73.3%.

Take `O=C1NC2(Nc3ccccc31)C(=O)Nc1c(Cl)cc(Cl)cc12` (configuration not stated): the growth is 93.2% in assay [1]; 105% in assay [2]; 102% in assay [3]; 98.9% in [5]; 107% in assay [10]; 91.5% in assay [6]. Further, the growth is 118% in [7], 100% in [8] and 108% in [9].

Consider `CCOC(=O)NC(C)C`, for which the growth in assay [1] was 112%; in assay [2], 113%; in assay [3] it was 103%; in assay [4] it was 90.5%; in assay [5], 107%; in assay [7] it was 112%. Further, the values for the growth in assay [8] and in [9] were 111% and 93.5%, respectively.

Regarding `CC1OC(n2c3ccccc3c3c4c(c5c6ccccc6[nH]c5c32)C(=O)N(CCN2CCCC2)C4=O)CC(O)C1O` (configuration not stated), the growth in [1] was -2.62% (active); in assay [2] it was 5.56% (active); in [3] it was 53.1%; in [5], 22.9%; in [10], 32.1%; in assay [6], 48.9%. Moreover, the growth in [7] is 60.2%; in [8] it was 58.2%; in [9], 54.1%.

For `COc1ccc(C(=O)Nc2cccc(-c3cc(=O)c4c(OC)c(OC)c(OC)cc4o3)c2)cc1`, the growth in assay [1] was 28.6%; in assay [2], 18.8%; in [3], 57.9%; in [5], 62%; in assay [10], 108%; in assay [6] it was 53.9%. The growth was 66.8% in assay [7], 42.9% in assay [8] and 60.2% in [9].

On to `COc1ccc2c(c1)N(CCO)C1=C(C(=O)OC1)C2c1cccc(F)c1` (configuration not stated), for which the growth in assay [1] was 16%; in assay [2], 21.3%; in [3], 11%; in assay [5], 51.5%; in assay [10], 23.2%; in [6] it was 34.5%. For the same compound, the values for the growth in assay [7], in assay [8] and in assay [9] were -16.7% (active), 34.2% and 15.6%, respectively.

Regarding `CCCCNC(=O)Oc1ccc(/C(=C(/C)Cc2ccc(OC)cc2)c2ccc(OCCN(CC)CC)cc2)cc1`, the growth in assay [1] was 16.7%; in assay [2] it was 66.3%; in [3], 86.9%; in assay [5] it was 80.3%; in assay [10], 97%; in assay [6], 93.7%. Also, the growth was 82% in assay [7], 76.9% in [8] and 91.1% in assay [9].

On to `CCCCCC(/C=N\NC(=S)N/N=C/C(=C/c1ccccc1)CCCCC)=C\c1ccccc1`, for which the growth in assay [1] is 56.2%; in assay [2], 44.7%; in assay [3], 64.4%; in assay [5], 56.2%; in [10], 85.9%; in assay [6], 64.1%. The growth in [7] is 26.2%; in assay [8], 73.8%; in [9], 60.2%.

`COc1ccc(C(C)=O)cc1S(=O)(=O)Nc1c(N)nc(SC)[nH]c1=O`: the growth in assay [1] is 103%; in [2] it was 96.6%; in assay [3], 105%; in assay [4], 104%; in [5] it was 108%; in [6] it was 102%. Moreover, the values for the growth in [7], in assay [8] and in [9] were 103%, 96.9% and 103%, respectively.

On to `CCCCNC(=O)Oc1ccc(/C(=C(/C)Cc2ccc(OC)cc2)c2ccc(OCCN3CCCC3)cc2)cc1`, for which the growth was -54.1% (active) in [1]; 1.62% (active) in assay [2]; 69.6% in assay [3]; 68.9% in [5]; 89.1% in assay [10]; 85.5% in [6]. Also, the values for the growth in assay [7], in assay [8] and in assay [9] were 56.1%, 50.4% and 81.5%, respectively.

On to `C=C1C(=O)O[C@H]2[C@H]1CC/C(COC(=O)C(=O)c1cn(C)c3ccc(Cl)cc13)=C\CC[C@@]1(C)O[C@@H]21`, for which the growth in assay [1] is 2.71% (active); in assay [2], -33.7% (active); in assay [3] it was -23.9% (active); in assay [5] it was -61.2% (active); in assay [10], -35.4% (active); in assay [6] it was -72.1% (active). Also, the figures for the growth in assay [7], in [8] and in assay [9] were -86.3% (active), -16.9% (active) and -3.58% (active), respectively.

In the case of `COc1c(B(O)O)cccc1-c1cc(C)c2c(ccc3[nH]ncc32)n1`, the growth in assay [1] was 27.5%; in [2], 68.7%; in [3], 64.1%; in assay [5], 122%; in [10], 59.3%; in assay [6], 59.1%. For the same compound, the growth in assay [7] was 113%; in assay [8] it was 8.78% (active); in assay [9], 83.3%.

As to `Cn1cc(-c2nonc2-c2cn(C)c3ccccc23)c2ccccc21`, the growth is 16% in assay [1]; 14.2% in [2]; 17.4% in assay [3]; 35.5% in assay [4]; 56.1% in assay [5]; 0.348% (active) in assay [7]. Further, the growth in [8] was 30.7%; in assay [9] it was 17.4%.

In the case of `COc1ccc(-c2nc3c(ncc4ccc(=O)[nH]c43)s2)cc1`, the growth in [1] was 45.5%; in assay [2], 69.2%; in assay [3] it was 83.9%; in assay [5] it was 98.8%; in assay [10], 102%; in assay [7], 85.5%. Also, the growth is 88% in [8] and 74.6% in assay [9].

Take `NC(N)=NCCCCCNc1noc(Cc2c[nH]c3cc(Br)ccc23)n1`: the growth in assay [1] is 98.3%; in assay [2], 39.6%; in assay [3], 64.6%; in assay [5], 67.5%; in assay [10] it was 83.7%; in assay [6], 56.3%. For the same compound, the growth in assay [7] is 33.4%; in [8] it was 56.9%; in [9] it was 101%.

For the compound `Cn1ccnc1C(=O)/C=C/c1ccc(CC(=O)Nc2cc(C(F)(F)F)cc(C(F)(F)F)c2)cc1`, the growth in assay [1] was 39.4%; in [2] it was 55%; in assay [3], 41%; in [5], 78.8%; in assay [10], 109%; in assay [6], 71.4%. For the same compound, the growth in assay [7] was 62.6%; in assay [8] it was 66.6%; in assay [9] it was 65.3%.

Turning to `CCNCCNc1cc(C2CCCCC2)c(C#N)c2nc3ccccc3n12`, the growth in [1] is -10.4% (active); in [2] it was -13.9% (active); in assay [3], 26.2%; in assay [5], 28.3%; in [10], 28.2%; in assay [6] it was 7.32% (active). In addition, the growth in assay [7] was -67.9% (active); in assay [8], -5.65% (active); in assay [9], 35.5%.

Regarding `Nc1[nH]n2cc(-c3ccccc3)nc2c1N=Nc1ccc(S(N)(=O)=O)cc1`, the growth was 13.3% in assay [1]; 5.77% (active) in assay [2]; 36.6% in assay [3]; 36.9% in assay [5]; 13.3% in assay [10]; 15.3% in assay [6]. Moreover, the growth was 46.8% in [7], 5.14% (active) in assay [8] and 90% in assay [9].

(Values after PubChem BioAssay (NCI).)
